# Reference: PubChem BioAssay AID2551 (National Center for Advancing Translational Sciences (NCATS), 2010)
# Screen size: about 310,000 compounds; about 17,000 (5.5%) were called active. Not shown: some 11% with an inconclusive outcome. The list comes from a sample in which actives are over-represented; it also holds similar structures and randomly drawn compounds. Values without a mark were called inactive. Calls follow the shape of the dose curve; as a rule, active = well fitted inhibition curve with a large enough effect; inconclusive = small, poorly fitted or top-dose-only effect, or effect the other way; inactive = no such curve, though single readings can be large or run the other way.
# Target: Nuclear receptor ROR-gamma (Mus musculus) (UniProt P51450)
# Experiment: qHTS for inhibitors of ROR gamma transcriptional activity; also: nearly all actives have a fitted effect of over 60% in size
# Conditions: Drosophila S2 Gal4-RORgamma UAS-luciferase reporter, 20 h; series mostly up to 53.6 µM; activity change, negative = inhibition: at the top concentration
# Summary of the method: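 Read-out: Photinus luciferase luminescence; inhibitors lower reporter signal. Insect Schneider cells with Gal4-ROR gamma fusion under metallothionein promoter, UAS reporter; 700 uM final copper sulfate induction, 20 hr, ambient temperature.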
# % is scaled to controls: 0 for no effect and ±100 for the full control effect; potency is read from the fitted curve at half-maximal effect.
# Nuclear receptor ROR-gamma (Mus musculus), sequence (P51450 whole entry, looked up): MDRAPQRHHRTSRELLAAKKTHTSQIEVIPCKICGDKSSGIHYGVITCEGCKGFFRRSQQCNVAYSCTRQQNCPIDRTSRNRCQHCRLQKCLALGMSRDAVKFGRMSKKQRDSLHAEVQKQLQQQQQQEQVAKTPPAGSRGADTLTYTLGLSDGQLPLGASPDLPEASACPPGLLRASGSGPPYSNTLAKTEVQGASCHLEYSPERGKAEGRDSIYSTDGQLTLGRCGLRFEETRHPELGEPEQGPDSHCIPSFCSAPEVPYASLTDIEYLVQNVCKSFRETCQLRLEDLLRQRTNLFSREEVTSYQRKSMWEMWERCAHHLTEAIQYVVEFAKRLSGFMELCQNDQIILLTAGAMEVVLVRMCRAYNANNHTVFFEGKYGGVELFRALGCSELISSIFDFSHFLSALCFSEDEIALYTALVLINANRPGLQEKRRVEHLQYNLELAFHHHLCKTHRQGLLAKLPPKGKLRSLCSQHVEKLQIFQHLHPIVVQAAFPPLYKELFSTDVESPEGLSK
Structure (SMILES),"activity change, negative = inhibition",Potency
CCOc1ccc(N/C(N)=N/c2nc(C)c(C)c(=O)[nH]2)cc1,0.457%,
Cc1ccnc(N2CCCC(C(=O)NC3CC3)C2)n1 (configuration not stated),1.65%,
O=C(CN1CCN(Cc2ccccc2)CC1)Nc1ccc(F)c(F)c1,-18.2%,
CCCCNC(=O)C(=O)c1ccccc1NC(C)=O,6.15%,
Cc1cc(O)ccc1-c1cnc2ccccc2n1,14.1%,
Cc1cnc(CNc2nc(-c3cccnc3)nc3ccccc23)cn1,-27.6%,
COC(=O)c1ccc(NC(=O)c2cc3c(CO)cnc(C)c3oc2=Nc2cccc(C(N)=O)c2)cc1,24.6%,
COc1ccc(NC(=O)c2nc(-n3nc(C)cc3C)ccc2Cl)cc1Cl,3.42%,
CC1(C)Cc2ccccc2-c2[nH]c(=S)[nH]c(=O)c21,,17.8 µM (active)
Cc1[nH]n(-c2cccc(Cl)c2)c(=O)c1-c1ccc(Cl)cc1,-69.7%,
Cc1ccc2nc(SCC(=O)NC3CCCC3)[nH]c2c1,4.15%,
O=C(Nc1cccc(-n2cnnn2)c1)c1cccnc1,12.2%,
O=C(c1cc(-c2ccc(Cl)cc2)on1)N1CCN(c2ccccc2)CC1,-6.49%,
CC(=O)N1CCc2cc(S(=O)(=O)NC3CCCCC3)ccc21,,inactive
O=C(O)c1ccccc1-c1ccccc1C(=O)Nc1ccccc1Br,-14.5%,
Cc1ccc(-c2csc(NC(=O)Cc3cccs3)n2)cc1C,5.64%,
Cc1ccc(N(Cc2cc(=O)[nH]c3ccccc23)C(=O)CCl)cc1,,15.8 µM (active)
COc1cccc(CN(C)CC2CCCN(CCc3ccc(Cl)cc3)C2)c1OC (configuration not stated),-32%,
COc1ccc(CNC(=O)C2CCN(C(=O)c3ccccc3)CC2)cc1,2.56%,
Cc1nc2sc(C(c3ccco3)N3CCOCC3)c(O)n2n1 (configuration not stated),-1.57%,
COc1ccccc1N1CC(C(=O)Nc2nnc(SCC(=O)NC(C)C)s2)CC1=O (configuration not stated),-15.7%,
O=C(O)c1ccccc1C(=O)Nc1nc(-c2ccccc2)cs1,20.5%,
Cc1cc(C(=O)N/N=C/c2ccc(O)c([N+](=O)[O-])c2)c(C)n1-c1ccc(F)cc1,-12.8%,
COc1ccc(C(=O)NCc2nnc(SCC(=O)Nc3cccc(OC)c3)o2)cc1,5.26%,
CCCOc1ccc(Cc2c(O)nc(N)[nH]c2=O)cc1C,1.22%,
COc1cccc(NC(=O)C(=O)c2cn(CC(=O)N3CCOCC3)c3ccccc23)c1,28.9%,

Structure (SMILES),"activity change, negative = inhibition",Potency
COc1ccc(C(=O)CSc2nnc(-c3ccco3)o2)cc1,-18.6%,
COc1ccc(C)cc1NC(=O)NCCCCc1ccccc1,33.6%,
CC(Sc1nnc2c(n1)C1CCC2(C)C1(C)C)C(=O)Nc1ccccc1 (configuration not stated),8.52%,
COC(=O)COc1ccc2c(=O)c(Oc3ccccc3Br)coc2c1,-14.6%,
COc1ccc(Cc2nc3ccc(C(=O)NCC4CCOCC4)cc3o2)cc1OC,42.4%,
COc1ccc(-c2nnc(SCC(=O)c3cccs3)o2)c(OC)c1,31.9%,
O=C(CCc1nnc(Cc2ccc3c(c2)OCO3)o1)NCCc1ccccc1Cl,8.86%,
CC1CCN(C(=O)/C(=C\c2ccccc2F)NC(=O)c2ccccc2)CC1,-3.39%,
CC1CCN(c2ccc(C(=O)Nc3nnc(C4CC4)s3)cc2[N+](=O)[O-])CC1,-38.9%,
CC/C(O)=C1\C(=O)CC(C)(C)CC1=NCCc1nc2ccccc2[nH]1,0.887%,
Cc1nnc(N/N=C/C2CC=CCC2)[nH]c1=O (configuration not stated),,11.2 µM (active)
COc1ccc(-c2cc(C(F)(F)F)nc(S(C)(=O)=O)n2)cc1OC,,1.78 µM (active)
COC(=O)c1ccc(NC(=O)CSc2nc(N)c(NC(=O)c3ccc(Br)o3)c(=O)[nH]2)cc1,5.56%,
CSc1ccccc1OCc1cc(C(=O)N(C)CCc2c(C)n[nH]c2C)no1,-3.27%,
Cc1cccc([C@@H]2[C@@H]3C(=O)N(C)C(=O)[C@@H]3[C@@H]3C(=O)Nc4ccccc4C(=O)N23)c1,-3.16%,
COc1cc2[nH]c(=S)n(Cc3ccc(C)o3)c(=O)c2cc1OC,,5.01 µM (active)
COc1ccc(C(=O)Nc2c(Cl)cc(Cl)cc2C(=O)N2CCC(C)CC2)cc1,-4.99%,
CCc1ccc(CN(C)Cc2nc(Cc3ccccc3)no2)nc1,,11.2 µM (active)
O=C(Nc1nnc(-c2ccco2)o1)c1ccc(S(=O)(=O)N2CCOCC2)cc1,,1.78 µM (active)
N#Cc1ccccc1NC(=O)c1ccc2c(c1)OCO2,-0.235%,
CCC(=O)Nc1ccc(-c2ccc(N3CCCCC3)nn2)cc1,,4.47 µM (active)
Cc1ccc(NC(=O)CSc2nn3c(=O)c(C)nnc3s2)cc1Cl,-10.1%,
Cc1cccc(N2CCN(S(=O)(=O)c3ccc(-c4cc(C)no4)s3)CC2C)c1 (configuration not stated),2.22%,
Cn1c(-c2ccc(F)cc2)cnc1SCC(=O)NNC(=O)Cc1ccccc1,-1.11%,
COc1ccc(/C=C/c2c(-c3cccc(C)c3)oc3ccc(-c4ccc5c(c4)OCO5)cc23)cc1,-3.64%,
O=C(c1ccccc1)c1ccc(C(=O)N2CCN(c3ccccc3)CC2)cc1,-4.53%,
